ClpP mod = qHTS Assay for Activators of ClpP; ATP-dependent Clp protease proteolytic subunit (Bacillus subtilis (strain 168)), P80244; purified B. subtilis ClpP, FRET peptide cleavage, 20 min; Potency, µM (top dose mostly 57.5 µM), for inactives: at the highest dose activity change, negative = active; actives 1.9% (n = 340,000); AID 651965, 2013; active = well fitted falling curve with a large enough effect; inconclusive = small, poorly fitted or top-dose-only effect; inactive = no such curve, though single readings can be large or run the other way; note: potency is the fitted concentration of half-maximal effect; the source files actives as falling curves though it sought activators and does not explain the sign; nearly all actives have a fitted effect of over 65% in size
Target sequence (P80244 whole entry, looked up): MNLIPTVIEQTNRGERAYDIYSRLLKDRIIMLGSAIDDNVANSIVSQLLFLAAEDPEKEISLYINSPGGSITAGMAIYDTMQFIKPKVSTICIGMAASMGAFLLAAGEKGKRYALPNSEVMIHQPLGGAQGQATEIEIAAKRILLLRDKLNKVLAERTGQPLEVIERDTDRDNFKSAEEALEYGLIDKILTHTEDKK
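Purified B. subtilis ClpP, 10 microg/mL final in Tris/HCl pH8 with KCl, BSA, glycerol and Tween-20, cleaved an Abz/nitrotyrosine-quenched decapeptide. Fluorescence (ex 320, em 430) was read at 0 and 20 min at room temperature. Delta was normalized to 5.8 microM ADEP and DMSO/no-enzyme controls.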
Giardia kill = Giardia lamblia killing; Giardia lamblia trophozoite viability; activity change, % at 7.66 µM, hits read low; actives 0.15% (n = 340,000); AID 540267; in the data active = activity change below about -80%; inconclusive = between about -30% and that limit;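 note: parasites exposed to compound for two days anaerobically before the ATP read; % is set by controls: 0 for no effect and ±100 for the full control effect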
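ATP-content bioluminescence gauges trophozoite survival. Cells (100/well) receive compound and incubate anaerobically for 48 hrs at 37 deg C; detection reagent follows for 15-30 min at room temperature.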
uPA generation = cell surface uPA generation inhibition | cell surface uPA generation assay, qHTS | Potency, µM (series often up to 38.3 µM), without a hit: top-dose activity change, negative = inhibition, most hits filed as inhibitors | actives 0.31% (n = 330,000); active = well fitted inhibition curve with a large enough effect; inconclusive = small, poorly fitted or top-dose-only effect; inactive = no such curve, though single readings can be large or run the other way; tested in mouse RAW 264.7 cells; note: potency is the fitted concentration of half-maximal effect; % is set by controls: 0 for no effect and ±100 for the full control effect; nearly all actives have a fitted effect of over 55% in size
Mito fusion yeast = inhibitors of mitochondrial division or activators of mitochondrial fusion; S. cerevisiae fusion-defective mutant growth rescue, CellTiterGlo 48 h; Potency, µM (highest dose often 46.1 µM), without a hit: at the highest dose growth rescue (activation), hits mostly activators; actives 0.23% (n = 320,000); note: potency is the fitted concentration of half-maximal effect; % of control where 0% means no effect; nearly all actives have a fitted effect of over 45% in size
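S. cerevisiae fusion-defective temperature-sensitive mutants (e.g. fzo1-1, mgm1-5) grown 48 h at 37C in YPEG (ethanol/glycerol non-fermentable) medium with 23 nl compound per well; growth rescue read as CellTiterGlo luminescence.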
p53 reactivator = re-activators of mutant p53; AID 504706; Potency, µM (top dose mostly 92.2 µM), inactives show at the top dose activity change, positive = activation, hits mostly activators; H1299 p53-A138V BP100-luciferase reporter, luminescence, 24 h; actives 0.063% (n = 320,000); note: potency is the fitted concentration of half-maximal effect; % of control where 0% means no effect; nearly all actives have a fitted effect of over 45% in size
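H1299 (p53-null), stable ts p53-A138V + BP100-Luc; 1000 cells/well, Opti-MEM/10% FBS; cpd 4 pt, 1:5; 24 h, 37 deg C, 5% CO2; detection reagent 10 min RT; luminescence.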
B2AR arrestin = beta2AR (human) beta-arrestin recruitment activity | P07550 | beta-arrestin recruitment to beta2AR, cell-based reporter | Potency, µM (highest dose often 46.1 µM), inactives show at the top dose activation, actives largely listed as activators | actives 0.02% (n = 330,000) | AID 492947;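 note: potency is the fitted concentration of half-maximal effect; 0% = DMSO controls and full agonism = EC100 isoproterenol or metaproterenol; nearly all actives have a fitted effect of over 65% in size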
Target sequence (P07550 whole entry, looked up): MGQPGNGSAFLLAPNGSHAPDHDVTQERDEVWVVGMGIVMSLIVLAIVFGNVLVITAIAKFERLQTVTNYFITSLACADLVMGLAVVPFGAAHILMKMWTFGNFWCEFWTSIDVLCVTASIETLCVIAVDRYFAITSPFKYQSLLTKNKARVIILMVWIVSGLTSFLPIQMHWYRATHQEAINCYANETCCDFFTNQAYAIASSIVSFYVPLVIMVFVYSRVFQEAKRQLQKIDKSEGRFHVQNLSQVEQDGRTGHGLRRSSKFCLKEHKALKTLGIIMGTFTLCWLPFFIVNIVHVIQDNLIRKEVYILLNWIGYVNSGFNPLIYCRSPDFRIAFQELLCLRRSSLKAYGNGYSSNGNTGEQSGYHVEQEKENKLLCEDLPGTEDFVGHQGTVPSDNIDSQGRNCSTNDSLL
The depositor's hits bear a star; ? = inconclusive; . = no result given; ! = not active in a repeat. Hits are enriched below; roughly 2.1% of the tested compounds scored in any of these assays. Unless noted, calls come from the whole dose curve; as a rule, active = well fitted curve in the direction sought with a large enough effect; inconclusive = small, poorly fitted or top-dose-only effect, or another doubt; inactive = no such curve, though single readings can be large; an effect the other way counts as inactive or inconclusive.

SMILES	ClpP mod	Giardia kill	uPA generation	Mito fusion yeast	p53 reactivator	B2AR arrestin
CCOC(=O)c1cccc(NC(=O)c2cnc3sc(N4CCOCC4)nn3c2=O)c1	-6%	.	.	.	.	.
O=C(Nc1n[nH]c(=S)s1)c1ccco1	0%	3	2%	7%	11%	1%
O=C(Cn1c(=O)n(Cc2nc(-c3ccccc3)no2)c(=O)c2cc3c(cc21)OCO3)Nc1ccccc1	18µM*	.	.	.	.	.
COc1ccc2c(c1)c1ncn(CCN3CCCC3)c(=O)c1n2C	32µM*	-12	.	2%	-1%	0%
CCN(C(=O)Cc1ccccc1OC)c1nnc(-c2ccncc2)s1	-4%	3	2%	1%	-5%	0%
CCc1ccc(NC(=O)CSC2=Nc3ccccc3C3=NC(CCC(=O)NCc4cccs4)C(=O)N23)cc1 (centres undefined)	-9%	.	.	.	.	.
COc1ccc(-n2nc3ccc(N)cc3n2)cc1Cl	3%	-8	?	-2%	.	0%
CCNC(=O)C1(C)CCN1CCC(=O)c1ccc(C)cc1 (centres undefined)	1%	.	.	.	.	.
COCCCNc1nc2ccccc2nc1NS(=O)(=O)c1ccc(Cl)cc1	-20%	4	10%	14µM*	-8%	-1%
Cc1nnc(NC(=O)c2oc3ccccc3c2C)s1	-1%	-29	-10%	0%	?	0%
Brc1ccc2c(c1)C(C1=NCCN1)c1ccccc1CS2 (centres undefined)	-1%	3	0.5µM*	-15%	-5%	-1%
CN(CC(=O)Nc1ccccc1Br)C(=O)c1ccccc1-c1nc2ccccc2s1	28µM*	-10	6%	4%	-39%	0%
Cc1ccc(OCc2cc(=O)n3cc(C)sc3n2)c(C)c1	0%	.	.	.	.	.
O=C(Cn1ccnc1[N+](=O)[O-])NCc1ccccc1	0%	-83*	-5%	4%	-1%	0%
C=CCOc1ccc2c(OC)c3ccoc3nc2c1OC	22µM*	-16	-7%	12%	?	0%
O=C(Oc1ccc(F)cc1)c1nc(SCc2ccccc2F)ncc1Cl	-2%	.	.	.	.	.
CCc1nc(N2CCN(C(=O)c3ccco3)CC2)c(C#N)c2c1COC(C)(C)C2	3%	-14	3%	9%	-5%	0%
CCOc1ccc(N(CC(=O)Nc2ccccc2Cl)S(C)(=O)=O)cc1	2%	-8	10µM*	11%	.	1%
Cc1ccc(CN2C(=O)SC(Nc3ccc(Cl)cc3)C2=O)cc1 (centres undefined)	0%	.	.	.	.	.
COc1ccccc1NC(=O)C(=O)N/N=C/c1ccc([N+](=O)[O-])s1	0%	-90*	?	-2%	1%	0%
CCOc1ccc(N(C)C(=O)CS(=O)(=O)c2cccc3nsnc23)cc1	0%	.	.	.	.	.
CCOC(=O)c1oc2nc(C)c3c(c2c1N)CC(C)(C)OC3	10µM*	1	1%	-12%	5%	-1%
CCN(CC)C(=O)c1sc2nc(N3CCOCC3)c3c(c2c1N)CCCC3	25µM*	-5	3%	10%	2%	0%
COC(=O)c1sc2nc(N3CCCCC3)c3c(c2c1N)CCCC3	10µM*	1	11%	?	0%	0%
COc1ccc(NC(NC(=O)c2cccnc2)C(Cl)(Cl)Cl)cc1 (centres undefined)	.	15	0%	5%	1%	0%
SMILES	ClpP mod	Giardia kill	uPA generation	Mito fusion yeast	p53 reactivator	B2AR arrestin
Cc1ccc(C(=O)COC(=O)C(CC(C)C)NC(=O)C2CCC(C)CC2)cc1 (centres undefined)	-1%	.	.	.	.	.
COc1cc(OC)cc(C(=O)NCC(=O)N2CC=C(c3ccccc3)CC2)c1	-5%	10	4.5µM*	2%	-3%	-1%
COc1cc(/C=C/C(=O)c2c(O)ccc3c(C)cc(=O)oc23)ccc1O	28µM*!	-9	-15%	-13%	.	.
COc1cccc2sc(N3CCN(C(=O)CCS(=O)(=O)c4ccc(F)cc4)CC3)nc12	-1%	.	.	.	.	.
O=C(CN1C(=O)NC2(CCOc3ccccc32)C1=O)NCc1ccccc1 (centres undefined)	11µM*	-2	6%	.	-1%	3%
CCOc1ccc(NS(=O)(=O)c2ccc3[nH]c4c(c3c2)CCCCC4)cc1	-9%	.	.	.	.	.
COc1ccc(CCN2CC(O)=C(c3nc4ccccc4c(=O)[nH]3)C2=N)cc1OC	22µM*	-12	.	2%	-5%	0%
Cc1ccc(OC(=O)COc2ccccc2)c(-n2nc3ccccc3n2)c1	32µM*	-6	-3%	2%	?	0%
CCC(C)NC(=O)Nc1ccc(Br)cc1 (centres undefined)	.	-8	-3%	4%	-1%	0%
COCCCNC(=O)c1ccc(Cn2c(=O)c3cccn3c3cccnc32)cc1	-22%	.	.	.	.	.
CCOC(=O)N1CCN(C(=O)c2cnn3c(C)c(Cc4ccc(C)cc4)c(C)nc23)CC1	?	-11	-2%	1%	1%	0%
Cc1ccc(Cl)cc1N1CCN(C(=O)C2CCN(S(=O)(=O)c3cccc4nonc34)CC2)CC1	-2%	.	.	.	.	.
CCc1ccccc1NC(=O)N1CCN(Cc2nc3ccc(C)cc3o2)CC1	1%	.	.	.	.	.
Nc1ccc(/C=C/c2nc3ccccc3s2)cc1	-2%	.	.	.	.	.
CCOC(=O)Cc1c(C)nc2cc(-c3ccc(C)cc3)[nH]n2c1=O	16µM*	-9	0%	-4%	?	0%
CCOc1ccc(NC(=O)CN(C)C(=O)CCCc2nc3ccccc3c(=O)[nH]2)cc1OCC	16µM*	-3	1%	1%	-3%	-1%
CN(C)c1ccc(-c2nc3ccccn3c2Nc2ccc3c(c2)OCCO3)cc1	5%	.	.	.	.	.
COc1cc2[nH]c(=O)n(CCCCCC(=O)NCCCN3CCC(C)CC3)c(=O)c2cc1OC	16µM*	5	.	5%	-7%	0%
CC(=O)Nc1ccc(S(=O)(=O)Nc2cccc(-c3ccc(N4CCCCCC4)nn3)c2)cc1	-2%	.	.	.	.	.
Cc1ccc(-c2cc(C(=O)NCc3ccccn3)c3ccccc3n2)cc1C	32µM*	-1	-6%	7%	?	0%
CC(C)Oc1ccc(C(=O)N(Cc2ccco2)c2ccccn2)cc1	1%	.	.	.	.	.
COc1ccc(NC(=O)C2CCCN2S(=O)(=O)c2ccc3c(c2)CCCC(=O)N3)cc1Cl (centres undefined)	0%	.	.	.	.	.
CN1C(=O)C2(N=c3ccccc3=N2)c2ccccc21	13µM*	-13	-12%	4%	0%	0%
Cc1cc(CNC(=O)c2cc(-c3ccccc3)nc3ccccc23)nn1C	0%	2	-1%	-2%	2%	0%
O=C(Cc1c(O)c2ccccc2[nH]c1=O)NC1CCCCCCC1	32µM*	21	.	4%	-2%	0%

Screening data (PubChem)
